# Compound activity deposited in PubChem by several laboratories.
# A selection: hits, their analogues and other compounds. The true share with any hit is near 4.6%.
# NLRP3 yeast inh: inhibitors of NALP3 inflammasome in yeast | Yeast reconstituted NLRP3/ASC/caspase-1, beta-gal luminescence, 24 h | inhibition, % at 10 µM | actives 0.39% (n = 330,000) | AID 2825;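 active means inhibition of 50% or more; inactive means inhibition below 50%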;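 further: plate controls were induced DMSO wells for no effect and uninduced yeast grown without galactose for full effect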
# SKKanGAS inh: blocks kanamycin growth of S. pyogenes SKKanGAS strain | AID 1662 | BacTiter-Glo, 6 h | inhibition, % at 7.5 µM | actives 1.3% (n = 300,000);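 active means mean replicate score, as percent of positive control median, at least 50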;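 further: strain carries kanamycin resistance gene driven by streptokinase promoter and grows in 40 µg/ml kanamycin; loss of luminescence reflects streptokinase promoter inhibition or plain growth inhibition; 0% = median of DMSO wells and 100% = positive control at its reference dose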
# tim23-1 inh: inhibits growth of tim23-1 mutant yeast | inhibition, % at 20 µM | AID 463212 | S. cerevisiae tim23-1 growth, BacTiter-Glo luminescence, 24 h | actives 1.3% (n = 330,000);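 active means growth inhibition of the mutant yeast at or above 50%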;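 further: temperature-sensitive mutant grown at 25 °C; plate controls were DMSO-treated mutant yeast for no effect and medium wells lacking yeast for full effect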
# tim10-1 inh: growth inhibitors of tim10-1 mutant yeast; S. cerevisiae tim10-1 ts strain growth, BacTiter-Glo, 24 h; inhibition, % at 20 µM; actives 2.2% (n = 330,000);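 active means inhibition of at least 40%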;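 further: mutant grown at 25 °C; 0% = DMSO wells with yeast and 100% = wells holding no yeast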
# TIM10 inh: TIM10 yeast growth inhibition; S. cerevisiae TIM10 strain growth, BacTiter-Glo luminescence, 24 h; inhibition, % at 10 µM; actives 1.4% (n = 330,000); AID 463195;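 active means inhibition of 40% or more at the single tested concentration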;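 further: wild-type TIM10 isogenic control strain grown at permissive 25 °C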
# * hit, by the source's call; nt = no result given.
SMILES,NLRP3 yeast inh,SKKanGAS inh,tim23-1 inh,tim10-1 inh,TIM10 inh
O=c1/c(=C\c2cccc(O)c2)sc2nc(-c3ccccc3)c(-c3ccccc3)n12,-17,70*,28,23,11
O=S(=O)(NCCC1=CCCCC1)c1ccccc1Cl,23,nt,39,21,12
CCCOc1ccc(C(=O)NC(=S)NNC(=O)c2c(-c3ccccc3)noc2C)cc1,20,100*,24,22,-4
COc1ccc(-c2sc3ccc(OC)cc3c2C#CCCO)cc1,-33,97*,-12,28,-9
CCN(CC(=O)Nc1ccc(NC(C)=O)cc1)C(=O)C1COc2ccccc2O1 (configuration not stated),7,4,-5,-27,-1
Cc1ccc(C)c(N2CCN(C(=O)CCc3nc(-c4cccc(Cl)c4)no3)CC2)c1,nt,nt,29,10,12
O=C(CSc1ncnc2sccc12)NCc1ccc2c(c1)OCO2,16,nt,19,8,10
Cc1nc(-c2ccc(NC(=O)C3CCCCC3)cc2)cs1,32,-13,18,14,6
O=C(COC(=O)c1ccc(NS(=O)(=O)c2cccs2)cc1)NCc1ccco1,10,-17,-20,-15,-7
O=C(Nc1nnc(-c2cc(Cl)ccc2Cl)o1)c1ccco1,16,74*,6,-22,-14
COc1ccc(NS(=O)(=O)c2cccc(NC(=O)CCC(=O)c3ccc(Cl)cc3)c2)cc1,10,51*,-1,11,-2
O=C(Nc1nnc(-c2ccc(F)cc2)o1)c1cc(Cl)sc1Cl,-12,105*,10,-31,10
COc1c(N2CCN(C(=S)NCc3ccccc3)C(C)C2)c(F)cc2c(=O)c(C(=O)O)cn(C3CC3)c12 (configuration not stated),27,106*,-3,14,12
c1ccc(-c2cn(-c3ccccc3)c3ncnc(N4CCCCC4)c23)cc1,5,67*,31,27,27
CCCN(CC1CC1)c1nc(N)c(C#N)c(CC#N)c1C#N,20,0,23,18,5
C#CCN1C(=O)S/C(=C\c2ccc(-c3ccc(Cl)c(C(=O)O)c3)o2)C1=O,8,68*,-11,-12,0
O=C(Nc1ncc(Cc2ccc(SC(F)F)cc2)s1)c1ccccc1,-11,82*,7,14,30
CC(=O)c1cccc(S(=O)(=O)NCCC(=O)NC2CCCCCC2)c1,22,nt,-4,2,-9
CCCCCCCCOC(=O)C1=C(C)Nc2nnnn2C1c1cccs1 (configuration not stated),14,107*,14,28,8
CC(O)[C@H]1CNC(=O)C(=O)N1CCC12CC3CC(CC(C3)C1)C2 (some centres not stated),5,4,1,2,7
CN1CCN(CC(O)(c2ccc(Cl)cc2)c2ccc(Cl)cc2)CC1,20,1,-247,-35,-62
CCOC(=O)C1C(C(=O)OC)=C(c2ccc(OC)cc2)c2ccc(OC)cc2N1S(=O)(=O)C(F)(F)F (configuration not stated),nt,nt,39,20,4
Cc1nn(-c2ccccc2)c(C)c1/C=N/NC(=O)c1cc(-c2cccc3ccccc23)n[nH]1,14,51*,25,21,39
CCC1(C(=O)OC)NC(c2ccco2)C2C(=O)N(c3ccc(C)cc3)C(=O)C21 (configuration not stated),-13,0,8,11,10
O=C1C2C3C=CC(C2C(=O)N1CCO)C1C(=O)N(CCO)C(=O)C31 (configuration not stated),3,0,-2,5,-1
SMILES,NLRP3 yeast inh,SKKanGAS inh,tim23-1 inh,tim10-1 inh,TIM10 inh
O=C(NCc1cccc(Cl)c1)C1CCCN(c2ncnc3c2nc2n3CCCCC2)C1 (configuration not stated),-3,1,16,25,14
O=[N+]([O-])c1ccc(Cl)cc1Sc1cccc2cccnc12,12,7,0,10,10
CCCN(CC1CC1)c1nc(C)nc(Nc2c(Cl)cc(Cl)cc2Cl)c1Cl,-1,89*,11,12,12
O=C(Cc1csc(NC(=O)Nc2cccc(Cl)c2)n1)NCc1ccccn1,23,86*,21,5,3
CCc1nnc(NC(=O)c2cc3c(s2)CCCCC3)s1,-5,1,-10,11,-2
C/C(=N\NC(=O)c1cc2ccccc2cc1O)c1cc2ccccc2o1,5,78*,21,0,3
COc1ccc(NC(=S)NNc2ccc([N+](=O)[O-])cc2S(=O)(=O)Nc2ccc(C)cc2C)cc1,12,65*,29,37,12
CN(C)c1cc(N/N=C/c2ccc(Cl)cc2)nc(N(C)C)n1,nt,-21,nt,nt,nt
Cc1cc(N2C(=O)C(O)=C(C(=O)c3cc4ccccc4o3)C2c2cccc(Cl)c2)no1 (configuration not stated),4,83*,15,15,-1
CNC(CC(C)C)C(=O)NC1C(=O)NC(CC(N)=O)C(=O)NC2C(=O)NC3C(=O)NC(C(=O)NC(C(=O)O)c4cc(O)cc(O)c4-c4cc3ccc4O)C(O)c3ccc(c(Cl)c3)Oc3cc2cc(c3OC2OC(CO)C(O)C(O)C2OC2CC(C)(N)C(O)C(C)O2)Oc2ccc(cc2Cl)C1O (configuration not stated),nt,102*,nt,nt,nt
COC(=O)C1(C(C[N+](=O)[O-])c2ccc(C)cc2)C(=O)NCC1c1ccco1 (configuration not stated),16,64*,-3,5,-11
O=C(COc1cc(F)ccc1[N+](=O)[O-])Nc1cc(S(=O)(=O)N2CCCC2)ccc1Cl,1,nt,8,0,-5
COc1cc2ccccc2cc1C(=O)Nc1nnc(-c2ccncc2)o1,19,5,43,-10,1
COc1cc(OC)cc(C(=O)Nc2cccc(-c3ccc(N4CCOCC4)nn3)c2)c1,19,55*,14,-1,6
O=C(Oc1cccc(Nc2ncnc3ccccc23)c1)c1ccccc1Cl,14,61*,36,25,2
O=C(O)c1cccc2c(-c3ccccc3)c(-c3ccccc3)[nH]c12,2,59*,48,13,-23
O=C(CSc1ccc(-c2ccco2)nn1)c1ccccc1,25,4,24,22,18
O=C(COC(=O)c1nc(Cl)ccc1Cl)NC1CCCCCC1,29,11,24,28,6
CCCCN1CC(=O)N2[C@H]3c4cc(C)ccc4OC[C@@H]3[C@H](C(=O)OCC)[C@]2(C)C1=O,11,nt,-3,-5,0
CSCC[C@H](NC(=O)c1nn(C)c(=O)c2ccccc12)c1nc2ccccc2[nH]1,13,74*,2,-11,-16
CSc1ncc(CN2CCc3c([nH]c4ccccc34)C2C(C)(C)C)cn1 (configuration not stated),2,51*,27,21,17
